Pf growth 96h: Primary qHTS for delayed death inhibitors of the malarial parasite plastid, 96 hour incubation. 6.9% of 320,000 active. P. falciparum luciferase reporter growth, 96 h. Potency, µM (doses to about 28.7 µM), inactives show at the top dose activity change, negative = inhibition, usual class: inhibitors. AID 504834, 2011; also: potency is read from the fitted curve at half-maximal effect; % is scaled to controls: 0 for no effect and ±100 for the full control effect
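Plates of compound plus infected erythrocytes (2% hematocrit, 0.05% parasitemia final) incubate 96 hours, 37 C, 5% CO2. Detection reagent added; reduced luminescence from the parasites' luciferase reporter flags inhibition.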
Pf growth 48h: Primary qHTS for delayed death inhibitors of the malarial parasite plastid, 48 hour incubation; Potency, µM (doses to about 28.7 µM), for inactives: at the highest dose activity change, negative = inhibition, hits mostly inhibitors; 5.9% of 310,000 active; P. falciparum luciferase growth in erythrocytes, 48 h; AID 504832, 2011; also: potency is read from the fitted curve at half-maximal effect; % is scaled to controls: 0 for no effect and ±100 for the full control effect
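A one-generation exposure of luciferase-tagged malaria parasites in RPMI 1640/Albumax erythrocyte culture, 37 C and 5% CO2. Inhibition is inferred from decreased luminescence after adding detection reagent.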
Shiga inhibitor: A qHTS for Small Molecule Inhibitors of Shiga Toxin. Vero cells, Shiga toxin protein synthesis inhibition reporter. inhibition, % at 38.7 µM. 9.2% of 290,000 active. AID 2315, 2010; in the data active = inhibition mostly above about 28%, no sharp cut-off; inactive = mostly below about 43%; also: 0% is about no effect
Cycloheximide cs: Cycloheximide Counterscreen for Small Molecule Inhibitors of Shiga Toxin. cell reporter, cycloheximide protein synthesis inhibition counterscreen. max response, %. 12% of 300,000 active; in the data active = max response mostly above about 13%, no sharp cut-off; inactive = mostly below about 14%; also: read at 38.3 µM for the half of the compounds with a filed dose; 0% is about no effect
LmPK inhibitor: qHTS Assay for Inhibitors of Leishmania Mexicana Pyruvate Kinase (LmPK) | purified LmPK, Kinase-Glo ATP luminescence, 1 h | Potency, µM (doses to about 57.5 µM), for the others: at the top dose activity change, negative = inhibition, hits mostly inhibitors | 0.37% of 290,000 active | AID 1721, 2009; also: potency is read from the fitted curve at half-maximal effect; % is scaled to controls: 0 for no effect and ±100 for the full control effect
Target sequence (Q27686 whole entry, looked up): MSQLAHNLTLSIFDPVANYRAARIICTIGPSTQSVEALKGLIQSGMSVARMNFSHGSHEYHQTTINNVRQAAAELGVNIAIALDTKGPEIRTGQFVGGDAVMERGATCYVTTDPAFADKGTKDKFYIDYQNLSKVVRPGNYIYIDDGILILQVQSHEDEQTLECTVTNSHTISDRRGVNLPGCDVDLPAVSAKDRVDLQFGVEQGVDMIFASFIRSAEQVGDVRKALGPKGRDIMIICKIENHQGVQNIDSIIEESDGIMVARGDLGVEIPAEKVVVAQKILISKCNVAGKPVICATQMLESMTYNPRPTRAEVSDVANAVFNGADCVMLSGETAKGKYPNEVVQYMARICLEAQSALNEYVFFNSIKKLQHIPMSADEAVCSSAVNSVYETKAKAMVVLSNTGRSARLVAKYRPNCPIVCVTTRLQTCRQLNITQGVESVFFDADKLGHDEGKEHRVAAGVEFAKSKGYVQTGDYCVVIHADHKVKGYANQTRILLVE
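Purified LmPK (0.1 nM) converted ADP (0.1 mM) to ATP with PEP (0.5 mM) in imidazole buffer pH 7.2 with KCl and MgCl2, 1 h at room temperature. ATP was read by Kinase-Glo luminescence; data normalized to uninhibited and no-enzyme controls.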
* marks the source's active call; other numbers are inactive results; ? = inconclusive; . = no result shown; ! = a repeat was not active; [ ] = another dose, or the depositor's remark. Sampled rows, rich in hits. Any-hit rate of the full collection: about 22%. Unless noted, calls follow the shape of the dose curve; as a rule, active = well fitted inhibition curve with a large enough effect; inconclusive = small, poorly fitted or top-dose-only effect, or another doubt; inactive = no such curve, though single readings can be large or run the other way.

SMILES | Pf growth 96h | Pf growth 48h | Shiga inhibitor | Cycloheximide cs | LmPK inhibitor
Cc1cn2c(=O)c(C(=O)NCc3ccc4c(c3)OCO4)cnc2s1 | -7% | 2% | . | . | .
Cc1coc2c1c(C)cc1oc(=O)c(CC(=O)NCCCCCC(=O)O)c(C)c12 | 5% | 2% | -5 | -2 | -4%
CCOC(=O)Nc1ccc2c(c1)N(C(=O)OCCN(C)C)c1ccccc1CC2 | 1.5µM*! | -10% | -13 | -5 | -1%
CCOC(=O)c1cc2c(=O)c3ccccc3oc2nc1C | 320% | 206% | 103* | 40* | -4%
O=C(CSc1nnc(CNC(=O)c2ccco2)o1)Nc1cccc(F)c1 | 60% | 28% | -7 | 15 | -4%
CC(C)N=Cc1c(O)[nH]c2ccccc12 | . | 10% | -27 | -1 | -2%
CC(=O)Nc1ccc(NC(=O)c2cccc(Oc3ccccc3)c2)cc1 | 12% | 15% | -7 | -2 | -2%
O=[N+]([O-])c1ccc(C2Oc3ccccc3C3CC(c4ccccc4)=NN32)s1 (stereo not given) | ? | 0% | 114* | 61* | -2%
O=C(CCS(=O)(=O)c1ccccc1)N1CCN(c2ccc(F)cc2)CC1 | ? | 74% | 71* | 52* | -3%
O=C(O)c1cc(Cl)c(Cl)cc1C(=O)Nc1cccc2cccnc12 | ? | 18% | -11 | 1 | 1%
CCOc1ccc(C2NC(=O)CCC2[N+](=O)[O-])cc1 (stereo not given) | 1% | 16% | . | -2 | 2%
CC(OC(=O)CN1C(=O)c2ccccc2C1=O)C(=O)NC1CCCCC1 (stereo not given) | -14% | 2% | -5 | -7 | -4%
COc1ccc(-c2nc(CS(=O)(=O)CC(=O)Nc3ccc(Cl)cc3)c(C)o2)cc1 | -29% | 32% | 40* | 19* | -1%
O=C(Nc1ccon1)c1sc2cc(F)ccc2c1Cl | -8% | 158% | 75* | 33* | -2%
Fc1ccc(CCNCc2ccccc2Cl)cc1 | -17% | . | 24 | 22* | 3%
COc1ccc(C(=O)Nc2ccc(Cl)c(S(=O)(=O)Nc3ccccc3OC)c2)cc1 | ? | ? | 14 | 5 | -2%
CC1CCCN(c2sc(S(C)(=O)=O)nc2S(=O)(=O)c2ccc(Cl)cc2)C1 (stereo not given) | 13µM* | ? | -6 | -2 | 6%
CC(CC(=O)Nc1nnc(CC(C)(C)C)s1)c1ccccc1 (stereo not given) | ? | 7% | -5 | -2 | -5%
N#Cc1c2ccccc2nc2ccccc12 | 20% | -4% | -2 | 2 | 6%
CCCCCCSc1ccc([C@@H]2[C@@H]3C(=O)N(C)C(=O)[C@@H]3[C@]3(C(=O)OC)CCCCN23)cc1OC | 5.9µM* | 3.3µM* | . | . | .
CCOC(=O)c1ccccc1-n1c(C)cc(C2N=C(N)Nc3nc4ccccc4n32)c1C (stereo not given) | 1.7µM* | . | -4 | 1 | 6%
COc1ccccc1CNC(=O)c1ccc(OC(C)C)cc1 | 15%[5.75 µM] | 15% | 56* | 15* | -3%
Cn1c(C2CCCCC2)nc2cc(N)ccc21 | ? | 5% | -1 | -1 | 1%
Cc1sc(NC(=O)c2ccco2)c(C(c2ccncc2)N2CCOCC2)c1C (stereo not given) | ? | 10µM* | -12 | -2 | 8%
O=C1C=C(Nc2ccc(Cl)cc2)CC(c2ccco2)C1 (stereo not given) | ? | 9.3µM* | 6 | 2 | 8%
SMILES | Pf growth 96h | Pf growth 48h | Shiga inhibitor | Cycloheximide cs | LmPK inhibitor
O=C(NNCS(=O)(=O)O)c1ccncc1 | -9% | 12% | . | . | .
Cc1cccc(Cn2cnc3c(nnn3Cc3ccccc3F)c2=O)c1 | 8% | -66% | -8 | -4 | -2%
NS(=O)(=O)c1ccc(CNC(=O)c2cc(-c3cccnc3)nc3ccc(Br)cc23)cc1 | ? | -24% | -7 | -2 | -5%
Cc1ccc(-c2csc(N3CCC(C(N)=O)(N4CCCCC4)CC3)n2)cc1 | 4% | . | -11 | -7 | 18%
COc1ccccc1CCC(=O)N(Cc1ccccc1)c1c(N)n(Cc2ccccc2)c(=O)[nH]c1=O | 8.3µM* | ? | 10 | 10 | -5%
Cc1nc2scc(C)n2c(=O)c1S(=O)(=O)NCC1CCN(Cc2ccc(F)cc2)CC1 | 34% | ? | -4 | -1 | 0%
Cc1ccccc1CSc1nnc(-c2ccncc2)n1C | 19% | 30% | 1 | -1 | -7%
COC(=O)c1ccc(CSc2ncnc3c2nnn3-c2ccc(F)cc2)o1 | 20% | 1µM* | 13 | -3 | 5%
CN(C)c1ccc(C(c2nnnn2C(C)(C)C)N2CCN(C(=O)c3ccco3)CC2)cc1 (stereo not given) | -13% | 7% | 1 | -6 | -6%
CC(C)C[C@H](NC(=O)c1cc2cc(Cl)ccc2n1C)C(=O)N1CCC(C(=O)O)CC1 | 3% | -18% | 9 | -3 | 5%
CC(C)OC(=O)Cn1nnc2c(cnn2-c2ccccc2)c1=O | -29% | 130% | 65* | 46* | -2%
CCN(CCn1cccn1)C(=O)c1ccc2nc(Cc3ccc(OC)cc3)oc2c1 | ? | 32% | 56 | 23* | 3%
CCCCC(CCC(=O)Nc1cccc([N+](=O)[O-])c1)C(=O)O (stereo not given) | 10% | -8% | 28 | -1 | 3%
Cc1cc(C)nc(NCc2ccc(Cl)cc2)n1 | 0% | ? | -18 | -1 | -4%
CCCCCCCCCC(=O)N1CCN(c2cc3c(cc2F)c(=O)c(C(=O)O)cn3CC)CC1 | ? | ? | -6 | -4 | 9%
C/C=C1\COC(C(=O)NCc2cccc(OC)c2OC)(C(F)(F)F)C=C1C=C(C)C (stereo not given) | . | . | 13 | -4 | .
Cc1ccc(CNC(=O)c2cc3c(=O)n4cccc(C)c4nc3n(CC3CCCO3)c2=N)cc1 (stereo not given) | 8.3µM* | ? | -9 | 0 | 0%
Cn1cc([C@@H]2C[C@H]3CN(Cc4cccc(Cl)c4)C(=O)[C@]34CCCN24)c(-c2ccccc2)n1 | 2.9µM* | 40% | -13 | 1 | -5%
Cn1cc(/C=N\NC(=O)c2cccs2)c2ccccc21 | 5.9µM* | 111% | 63* | 49* | -7%
COc1ccc(/C=C/C(=O)Oc2cccc(/C=N/NC(=O)COc3c(C)cccc3C)c2)cc1 | -2% | 23% | 105* | 53* | 0%
N#CC(C#N)=Cc1ccc(C=C(C#N)C#N)cc1 | 3% | ? | 27 | 20* | -1%
O=C(CN(Cc1ccc(Cl)cc1)C(=O)c1csnn1)NCc1ccccc1 | 4% | 0% | -7 | -2 | -2%
Cc1cc(NC(=O)C(C)SCC(=O)OCc2ccc(Cl)cc2Cl)no1 (stereo not given) | -3% | ? | . | . | .
CN(C)c1oc(-c2ccc(OCc3ccccc3)cc2)nc1C#N | 5.2µM* | -14% | 49* | 31* | 0%
COc1ccc(OC)c(C2Nc3ccccc3NC3=C2C(=O)CC(C)(C)C3)c1 (stereo not given) | 4.1µM* | 19% | 33 | 19* | -2%
CC(=O)Nc1nc2ccc(-c3nc4ccccc4o3)cc2s1 | 62% | 100% | 54* | 61* | -4%
O=C(Nc1ccc(Cl)cc1)N1CCN(c2ccccc2)CC1 | 12µM* | ? | 24 | 20* | 2%
O=C(O)c1ccc(NC2=C(Cl)C(=O)c3ccccc3C2=O)cc1 | ? | ? | 19 | -1 | -17%
CC1=C(C(=O)OCc2ccccc2)C(c2ccc3ccccc3c2)NC(=O)N1CCCC(=O)O (stereo not given) | 68% | 2% | -3 | -1 | -2%
COc1ccc(-c2nn(C)c(=O)c3ccccc23)cc1NC(=O)Cn1nc(C)c2ccccc2c1=O | 8% | 10µM* | 21 | 1 | 1%

From PubChem
